Drawing on ChEMBL document CHEMBL4808148, “HDAC6 screening dataset using tau-based substrate in an enzymatic assay yields selective inhibitors and activators” (2021), this text covers inhibition for 46 compounds.

For the experiment, the target named is T1, Protein deacetylase HDAC6 (Homo sapiens) (UniProt Q9UBN7).
T1 sequence (whole entry): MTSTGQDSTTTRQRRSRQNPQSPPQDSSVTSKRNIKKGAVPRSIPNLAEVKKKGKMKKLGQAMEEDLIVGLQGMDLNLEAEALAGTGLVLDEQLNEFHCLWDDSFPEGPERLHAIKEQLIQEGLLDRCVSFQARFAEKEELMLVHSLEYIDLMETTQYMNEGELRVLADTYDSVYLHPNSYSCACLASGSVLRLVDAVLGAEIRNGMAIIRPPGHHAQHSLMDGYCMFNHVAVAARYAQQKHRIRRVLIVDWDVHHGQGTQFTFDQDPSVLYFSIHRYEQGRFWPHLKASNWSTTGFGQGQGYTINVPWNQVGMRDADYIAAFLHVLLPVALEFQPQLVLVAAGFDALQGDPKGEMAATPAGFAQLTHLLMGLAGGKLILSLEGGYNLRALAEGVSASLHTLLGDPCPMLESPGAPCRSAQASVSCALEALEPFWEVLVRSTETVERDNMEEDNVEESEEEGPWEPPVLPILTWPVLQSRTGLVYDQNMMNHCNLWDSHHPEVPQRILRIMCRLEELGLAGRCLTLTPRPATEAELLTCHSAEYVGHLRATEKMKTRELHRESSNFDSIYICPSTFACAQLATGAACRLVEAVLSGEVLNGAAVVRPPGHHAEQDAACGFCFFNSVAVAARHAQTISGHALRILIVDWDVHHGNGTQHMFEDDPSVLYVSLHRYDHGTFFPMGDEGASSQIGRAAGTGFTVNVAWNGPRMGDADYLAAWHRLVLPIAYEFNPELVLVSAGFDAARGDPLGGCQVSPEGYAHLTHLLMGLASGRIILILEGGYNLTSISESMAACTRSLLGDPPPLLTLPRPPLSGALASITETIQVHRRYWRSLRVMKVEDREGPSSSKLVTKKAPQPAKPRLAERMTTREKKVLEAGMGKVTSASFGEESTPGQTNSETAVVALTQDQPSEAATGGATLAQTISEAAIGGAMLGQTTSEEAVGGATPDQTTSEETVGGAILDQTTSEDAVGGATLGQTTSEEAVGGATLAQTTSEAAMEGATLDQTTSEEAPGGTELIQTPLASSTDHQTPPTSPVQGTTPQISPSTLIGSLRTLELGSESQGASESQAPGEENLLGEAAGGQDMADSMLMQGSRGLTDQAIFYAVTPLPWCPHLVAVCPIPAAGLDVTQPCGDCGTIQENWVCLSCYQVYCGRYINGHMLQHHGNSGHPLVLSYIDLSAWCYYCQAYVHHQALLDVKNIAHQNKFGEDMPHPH
To be noted: at 10 µM.

“And” between values parts separate entries of the source, which are not always exact repeats. Identical values can stand only once. Screen size: about 5,600 compounds; about 150 (2.7%) showed an effect of 50% or more. The sample as a whole holds a higher share of strong results than the screen did.

Consider `Oc1ccc(/C=C/c2cc(O)cc(O)c2)cc1`, for which the inhibition came out at 85.4%.

Turning to `CCC[C@@]1(CCc2ccccc2)CC(O)=C([C@H](CC)c2cccc(NS(=O)(=O)c3ccc(C(F)(F)F)cn3)c2)C(=O)O1`, the inhibition was -1.6%.

On to `Nc1ncc2c(n1)CC(c1ccco1)CC2=O` (stereo unspecified), for which the inhibition worked out at 10.6%.

Take `COc1ccc(-c2nc(N3CCOCC3)c3sc(CN(C)c4ncc(C(=O)NO)cn4)cc3n2)cn1`: the inhibition was determined as 97.1%.

For `COC(=O)[C@H](NC(=O)c1cc(-c2ccccc2)nc2ccccc12)c1ccccc1`, the inhibition was determined as 0.79%.

For the compound `O=c1cc(-c2ccc(O)cc2)oc2cc(O)cc(O)c12`, the inhibition is 66.2%.

`OC[C@H]1NCC[C@@H](O)[C@@H]1O`: the inhibition was -1.49%.

Take `COc1ccc(C(=O)NCc2ccc(OCCN(C)C)cc2)cc1OC`: the inhibition was -3.31%.

Turning to `N#C/C(=C\c1ccc(O)c(O)c1)C(=O)Nc1ccccc1`, the inhibition is 93.8%.

As for `COc1ccc(-c2c(C)c(C(=O)NN3CCCCC3)nn2-c2ccc(Cl)cc2Cl)cc1`, the inhibition was 3.52%.

As for `Cc1cc(=O)oc2cc(O)ccc12`, the inhibition came to -0.81%.

Turning to `COc1cc2c(cc1OC)CN(C(=O)[C@@H](NCc1ccncc1)C(C)(C)C)CC2`, the inhibition was -4.01%.

As to `Oc1cc(O)cc(/C=C/c2ccc(O)c(O)c2)c1`, the inhibition is 74%.

With `Cc1cc(Cl)ccc1OCCCC(=O)NO`, the inhibition was determined as 87.1%.

As for `O=C(/C=C/c1ccccc1)NCCO`, the inhibition is 44.6%.

`O=C(O)c1cc(-c2ccccc2)nc2ccccc12`: the inhibition stood at -1.66%.

As to `N[C@@H]1c2cccnc2[C@H](OC(=O)N2CCC(n3c(=O)[nH]c4ncccc43)CC2)CC[C@H]1c1cccc(F)c1F`, the inhibition was determined as -1.43%.

Consider `CC/C(=C(\c1ccc(O)cc1)c1ccc(OCCNC)cc1)c1ccccc1`, for which the inhibition was -2.91%.

For the compound `CC[C@H](CC[C@@H](C)[C@H]1CC[C@H]2[C@@H]3CC=C4C[C@@H](O[C@@H]5O[C@H](CO)[C@@H](O)[C@H](O)[C@H]5O)CC[C@]4(C)[C@H]3CC[C@]12C)C(C)C`, the inhibition is 2.47%.

Turning to `O[C@H]1CC[C@H](Nc2ncc3nc(Nc4c(F)cc(F)cc4F)n([C@H]4CCOC4)c3n2)CC1`, the inhibition came out at -4.44%.

With `C/N=c1/nc(-c2ccccc2)n(-c2ccccc2)s1`, the inhibition turned out to be 69.9%.

With `COc1ccc(C(=O)c2ccccc2O)c(O)c1`, the inhibition was 6.28%.

As for `CC(=O)CC(=O)O`, the inhibition turned out to be -2.94%.

`COc1ccc(-c2coc3cc(O)ccc3c2=O)cc1`: the inhibition is 62.6%.

Consider `O=C1OC2(c3cc(I)c(O)c(I)c3Oc3c2cc(I)c(O)c3I)c2c(Cl)c(Cl)c(Cl)c(Cl)c21`, for which the inhibition is 31.9% and 41.8%.

Regarding `CC(=O)Oc1ccccc1C(=O)Nc1ccccc1`, the inhibition came out at 24.1%.

As to `C/C(=N\c1ccccc1N)c1c(C)cc(=O)n(O)c1O`, the inhibition was 2.45%.

Consider `CSc1ccc([C@H]2CN3CCC[C@H]3c3ccccc32)cc1` (racemic), for which the inhibition is -1.09%.

Turning to `COc1cccc(NC(=O)/C=C/c2ccc(Cl)cc2)c1`, the inhibition was found to be 91.8%.

On to `CCNC(=O)NS(=O)(=O)c1sc(CC(C)C)cc1-c1ccc(Cn2c(-c3ccccc3)nc(OC)c2C=O)cc1`, for which the inhibition was -1.89%.

Take `COc1ccc(/C=C\c2cc(OC)c(OC)c(OC)c2)cc1O`: the inhibition is -2.33%.

Turning to `Cc1cc(NC(=O)NCCN2CCC(O)(Cc3ccccc3)CC2)c2ccccc2n1`, the inhibition was -3.32%.

Consider `O=C(O)c1cnn(-c2nc3cc(OC(F)(F)F)c(Cl)cc3[nH]2)c1`, for which the inhibition stood at 95.9%.

For the compound `N[C@H](Cc1c[nH]cn1)C(=O)O`, the inhibition was 5.27%.

On to `CS(=O)(=O)N1CCN(Cc2cc3nc(-c4cccc5[nH]ncc45)nc(N4CCOCC4)c3s2)CC1`, for which the inhibition worked out at 3.78%.

As for `O=c1c2ccccc2nc2n1CCCCC2`, the inhibition is 17.6%.

As for `CNc1cc(OC)c(C(=O)N[C@@H]2CCN(Cc3ccccc3)[C@@H]2C)cc1Cl.CNc1cc(OC)c(C(=O)N[C@H]2CCN(Cc3ccccc3)[C@H]2C)cc1Cl`, the inhibition is 7.84%.

On to `O=C(NCc1ccc(F)cc1)N1CCN2C(=O)OC(c3ccccc3)(c3ccccc3)C2C1` (stereo unspecified), for which the inhibition is -3.2%.

For the compound `CC1=NN(c2ccccc2)C(=O)C1`, the inhibition was -3.47%.

As to `CC(=O)c1ccc2c(c1)[C@@H]1C=CC[C@@H]1[C@H](c1cc3c(cc1Br)OCO3)N2`, the inhibition was -3.37%.

Consider `Fc1ccc2c(CCNCc3cccc(OCC(F)(F)C(F)F)c3)c[nH]c2c1`, for which the inhibition amounted to 4.2%.

On to `Cc1nc2ccccc2c(-c2ccc3c4c(ccnc24)CCO3)c1[C@H](OC(C)(C)C)C(=O)O`, for which the inhibition is -1.87%.

Turning to `Cc1ccc(-c2ncn(-c3ccc(Nc4nccc(-c5cccc(N6CCOCC6)c5)n4)cc3)n2)cn1`, the inhibition is 14.5%.

In the case of `COC(=O)C1=C(C)NC(C)=C(C(=O)OC/C=C/c2ccccc2)C1c1cccc([N+](=O)[O-])c1` (stereo unspecified), the inhibition is -8.71%.

For the compound `O=C1Nc2ccccc2C2=NC(CN3CCN(c4ccccc4)CC3)CN12` (stereo unspecified), the inhibition is -3.43%.

As to `C=C1C(=O)[C@@]23C(CC[C@@H]1[C@H]2O)[C@@]12CO[C@]3(O)[C@@H](O)[C@@H]1C(C)(C)CC[C@@H]2O` (stereo partly specified), the inhibition is -6.66%.

The inhibition is the relative decrease from the control value, in per cent.
